# Screening results (PubChem)
# BLM inh: blocks DNA unwinding by human BLM helicase; P54132; recombinant BLM DNA unwinding, fluorescence dequenching; Potency, µM (doses to about 56.1 µM), for inactives: at the highest dose activity change, negative = inhibition, usual class: inhibitors; 350,000 tested, 0.2% active;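 further: plate controls were vehicle for no effect and no enzyme for full effect; nearly all actives have a fitted effect of over 35% in size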
# FEN1 inh: human FEN1 inhibition; P39748; Recombinant FEN1 flap cleavage, fluorescence, 15 min; Potency, µM (doses to about 114 µM), for the others: at the highest dose activity change, negative = inhibition, most hits filed as inhibitors; 390,000 tested, 0.35% active; AID 588795; further: nearly all actives have a fitted effect of over 65% in size
#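 Enzyme 10 nM, 15 min RT preincubation with compound; start with substrate 50 nM final; reads at 0 and 15 min; qHTS titration, four-parameter Hill fit.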
# WRN helicase inh: inhibitors of human WRN helicase | Potency, µM (top dose mostly 114 µM), inactives show at the top dose activity change, negative = inhibition, most hits filed as inhibitors | AID 651768 | WRN helicase unwinding, fluorescent forked duplex, kinetic | 360,000 tested, 0.46% active | Q14191; further: nearly all actives have a fitted effect of over 55% in size
# Target sequence (Q14191 whole entry, looked up): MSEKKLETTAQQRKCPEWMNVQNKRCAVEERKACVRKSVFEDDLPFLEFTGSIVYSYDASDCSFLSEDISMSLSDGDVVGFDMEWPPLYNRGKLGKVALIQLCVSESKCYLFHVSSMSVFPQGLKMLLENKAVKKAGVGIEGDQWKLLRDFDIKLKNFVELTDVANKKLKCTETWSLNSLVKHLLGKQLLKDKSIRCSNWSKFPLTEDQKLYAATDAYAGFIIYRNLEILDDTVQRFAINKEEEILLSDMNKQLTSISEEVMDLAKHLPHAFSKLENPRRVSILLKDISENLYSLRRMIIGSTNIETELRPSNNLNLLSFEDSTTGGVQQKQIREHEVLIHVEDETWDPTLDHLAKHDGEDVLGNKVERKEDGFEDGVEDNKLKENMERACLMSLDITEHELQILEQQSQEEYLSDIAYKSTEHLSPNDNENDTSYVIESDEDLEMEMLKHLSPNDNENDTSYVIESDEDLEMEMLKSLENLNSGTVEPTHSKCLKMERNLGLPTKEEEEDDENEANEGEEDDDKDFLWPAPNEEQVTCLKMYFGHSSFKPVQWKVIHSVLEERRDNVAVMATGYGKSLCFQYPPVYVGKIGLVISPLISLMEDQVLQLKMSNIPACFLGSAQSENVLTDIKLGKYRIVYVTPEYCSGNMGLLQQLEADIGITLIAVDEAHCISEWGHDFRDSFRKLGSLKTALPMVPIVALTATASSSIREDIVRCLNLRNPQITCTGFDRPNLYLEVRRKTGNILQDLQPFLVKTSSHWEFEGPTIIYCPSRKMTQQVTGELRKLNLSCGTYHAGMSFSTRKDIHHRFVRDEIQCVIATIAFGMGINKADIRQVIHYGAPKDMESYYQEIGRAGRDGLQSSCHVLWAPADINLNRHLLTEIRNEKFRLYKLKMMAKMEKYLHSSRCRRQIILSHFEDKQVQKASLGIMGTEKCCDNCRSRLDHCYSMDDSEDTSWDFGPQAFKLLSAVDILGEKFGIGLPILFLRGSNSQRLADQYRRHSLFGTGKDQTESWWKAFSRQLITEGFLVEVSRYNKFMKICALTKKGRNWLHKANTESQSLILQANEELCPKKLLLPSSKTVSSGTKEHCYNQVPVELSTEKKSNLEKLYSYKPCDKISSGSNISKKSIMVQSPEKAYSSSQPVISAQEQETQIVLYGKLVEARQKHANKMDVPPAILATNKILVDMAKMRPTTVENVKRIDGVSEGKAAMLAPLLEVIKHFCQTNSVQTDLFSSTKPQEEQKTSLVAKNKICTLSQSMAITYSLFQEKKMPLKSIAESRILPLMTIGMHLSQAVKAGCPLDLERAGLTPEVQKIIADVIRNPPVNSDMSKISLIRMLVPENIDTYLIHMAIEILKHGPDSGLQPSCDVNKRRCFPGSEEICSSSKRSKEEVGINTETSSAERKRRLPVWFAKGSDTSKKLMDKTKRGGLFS
#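 Screening of the MLSMR collection measured strand separation of a quenched forked DNA duplex (100 nM) by 20 nM WRN with 2 mM ATP, all final. Compounds were preincubated with enzyme 15 min at room temperature.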
# APE1 inh-1: inhibitors of human APE1 endonuclease. 350,000 tested, 0.35% active. recombinant APE1, TAMRA/BHQ-2 abasic DNA cleavage fluorescence. P27695. Potency, µM (series often up to 65.8 µM), inactives show at the top dose activity change, negative = inhibition, hits mostly inhibitors. AID 2517;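 further: plate controls were vehicle for no effect and reference inhibitor for full effect; nearly all actives have a fitted effect of over 55% in size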
#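 Enzyme (0.75 nM final) and test compound are incubated 15 min at room temperature before adding 50 nM quenched THF abasic-site duplex. Cleavage dequenches TAMRA, followed at 525/598 nm over three reads one minute apart.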
# RECQ1 inh: inhibitors of human RECQ1 DNA helicase; 240,000 tested, 0.54% active; Potency, µM (doses to about 57.3 µM), for inactives: at the top dose activity, negative = inhibition, usual class: inhibitors; P46063; RECQ1 DNA unwinding, red fluorescence kinetic read;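 further: plate controls were vehicle for no effect and no enzyme for full effect; nearly all actives have a fitted effect of over 30% in size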
#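 50 nM RECQ1T1 preincubated 15 min with compound in Tris pH 8.0 buffer with MgCl2, DTT, Tween-20 and 2.5 ug/ml poly(dI-dC); started with 200 nM TAMRA/BHQ-2 forked duplex and 2 mM ATP. Unwinding read as fluorescence (525/598 nm), two reads 2 h apart.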
# APE1 dye cs: counter-screen for APE1 inhibitors: DNA dye displacement | Potency, µM (series often up to 28.5 µM), without a hit: at the highest dose activity change, negative = inhibition, hits mostly inhibitors | DNA fluorescent dye displacement counterscreen, fluorescence | shares compounds with APE1 inh-1 | AID 2564 | 480 tested, 7% active;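 further: loss of thiazole orange fluorescence as the dye is displaced from duplex DNA; 0% = ThO with dsDNA and no compound and -100% = ThO without dsDNA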
# Endo IV inh: blocks E. coli endonuclease IV DNA cleavage; shares compounds with APE1 inh-1; E. coli Endo IV, fluorogenic AP-site DNA cleavage; Potency, µM (titrated, usually from 27.1 µM), inactives show at the top dose activity change, negative = inhibition, usual class: inhibitors; 560 tested, 4% active; AID 2565;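 further: plate controls were uninhibited enzyme wells for no effect and no enzyme buffer wells for full effect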
# APE1 inh-2: confirmation of inhibitors of human APE1 endonuclease | shares compounds with APE1 inh-1 | purified APE1, fluorogenic abasic-site DNA cleavage | Potency, µM (titrated, usually from 57.1 µM), for inactives: top-dose activity change, negative = inhibition, most hits filed as inhibitors | 750 tested, 44% active; further: nearly all actives have a fitted effect of over 30% in size
# APE1 FP inh: compounds that displace a DNA probe from human APE1; APE1 binding to TAMRA-labelled double-stranded DNA, fluorescence polarization displacement; shares compounds with APE1 inh-1; 480 tested, 7% active; Potency, µM (highest dose often 28.5 µM), inactives show at the highest dose activity, negative = inhibition, hits mostly inhibitors
# Active calls of the source: *; i = inactive; u = inconclusive; x = no result given; [ ] = remark or other dose. Only some compounds are listed: those with a hit (about 0.87% of all), similar ones and a draw of the others. The call rests on the fitted dose curve; in most records, active means well fitted curve in the direction sought with a large enough effect; inconclusive means small, poorly fitted or top-dose-only effect, or another doubt; inactive means no such curve, though single readings can be large; an effect the other way counts as inactive or inconclusive. Unless noted, on the % scale 0 is the no-effect control and ±100 the full control effect; potency means the concentration at half of the fitted maximal effect.
SMILES,BLM inh,FEN1 inh,WRN helicase inh,APE1 inh-1,RECQ1 inh,APE1 inh-2,others
O=C(c1ccc2c(c1)N(Cc1cccc(Cl)c1)C(=O)c1ccccc1S2(=O)=O)N1CCC(Cc2ccccc2)CC1,-2.1%,-2.2%,x,x,x,x,
CCOc1ccc(NC(=O)c2c(NC(=O)Cc3ccccc3)sc3c2CCCC3)cc1,-3.8%,1.5%,x,x,x,x,
COc1ccc(/C=N/NC(=O)COc2cccc3cccnc23)cc1OC,29.8%,-15.1%,-15.4%,-1.8%,-8.2%,u,
Cc1ccc2nc(CSc3nnc(-c4ccco4)o3)cc(=O)n2c1,u,9.2%,-34.4%,22.4µM*,u,-21.9%,APE1 dye cs=-6.7%;Endo IV inh=4.3%;APE1 FP inh=-3.7%
Cc1ccc(S(=O)(=O)N2CCCCC2)cc1C(=O)Nc1ccc(S(=O)(=O)Nc2ncccn2)cc1,-17.1%,u,u,u,u,u,
Cc1c2cc(O)c(=O)cc-2oc2cc(O)c(O)cc12,14.1µM*,u,-24.7%,0.794µM*,10µM*,x,
COc1cccc(C2C(=O)N(C3CCCCC3)CC(=O)N2Cc2ccc(Cl)cc2)c1 (centres undefined),-2.1%,6.4%,x,x,x,x,
COc1cc(OC)c(C#N)c(S(=O)(=O)Cc2ccccc2)c1,-6.4%,-6.5%,-3.7%,-0.4%,i,x,
Cc1nnc(-c2cccc(Br)c2)c2cn(-c3ccc(Br)cc3)nc12,-7.0%,u,-12.6%,13.7%,i,x,
CCOC(=O)NC1(NC(C)C)Oc2ccccc2O1,-0.1%,-1.6%,2.6%,22.4µM*,-21.3%,u,APE1 dye cs=-5.2%;Endo IV inh=3.7%;APE1 FP inh=-0.2%
Cc1ccc(C#N)c(SCCN2CCCCC2)n1,3.0%,-2.2%,0.7%,3.3%,x,x,
CCc1ccccc1Nc1nn2c(=O)c3ccc(C(=O)NC(C)c4ccccc4)cc3nc2s1 (centres undefined),-4.6%,6.2%,x,x,x,x,
CCOC(=O)NC1(NCc2ccccc2)Oc2ccccc2O1,1.1%,-9.1%,-23.9%,2.51µM*,u,u,APE1 dye cs=-0.3%;Endo IV inh=26.1%;APE1 FP inh=0.7%
COc1ccc(N2CCN(C(=O)c3cccn3-c3nnc(N4CCCC4)s3)CC2)cc1,0.1%,16.4%,x,x,x,x,
CCn1cc(C(=O)O)c(=O)c2cc(F)c(N3CCN(C(=S)Nc4ccccc4OC)CC3)cc21,-11.8%,-28.3%,5.4%,2.6%,-3.6%,x,
CCN1CCOC(=O)C1CC(=O)Nc1cc(Cl)ccc1OC (centres undefined),5.3%,-10.1%,x,x,x,x,
O=C(O)c1ccc2c(c1)ncn2-c1ccc(F)c(F)c1,0.0%,13.8%,x,x,x,x,
O=C1CSC(=S)N1N1C(=O)c2cccc([N+](=O)[O-])c2C1=O,121.4%,x,x,u,u,u,
CCCN1Cc2cccc(C(=O)Nc3cccc(C(=O)OCC)c3)c2C1=O,-3.1%,-1.2%,x,x,x,x,
COc1ccc(/C=N/NC(=O)c2[nH]c3ccc(Br)cc3c2-c2ccccc2)c(C(=O)O)c1OC,-12.6%,u,u,-7.5%,-5.6%,x,
Oc1c(Br)cc(Br)cc1/C=N/Nc1ccc(Cl)nn1,-2.6%,6.1%,17.7%[57.1 µM],38.1%,x,x,
Oc1cc(NCc2ccc(F)cc2)cc2cccnc12,x,-7.3%,x,60.8%,x,x,
Cc1nc(SCC(=O)O)c(C#N)c2c1CCCC2,-2.2%,-5.6%,44.7µM*,u,-26.7%,u,
Nc1ccc(C(=O)OCCc2ccccc2)cc1,x,-14.3%,0.3%,1.8%,x,x,
O=C1CC(SC(=S)C2CCCC2=O)C(=O)N1 (centres undefined),x,x,35.5µM*,x,x,x,
SMILES,BLM inh,FEN1 inh,WRN helicase inh,APE1 inh-1,RECQ1 inh,APE1 inh-2,others
c1cncc(-c2nc(-c3ccco3)cs2)c1,-21.5%,-12.7%,-34.4%,25.1µM*,-14.8%,-9.7%[24.4 µM],APE1 dye cs=-10.4%;Endo IV inh=0.3%;APE1 FP inh=u
CCOC(=O)C1Cc2cc3c(cc2C1=O)CC(C(=O)OCC)C3=O (centres undefined),-10.3%,x,x,-5.2%,12.0%,x,
O=C(O)c1cc2cc(F)ccc2[nH]1,-2.4%,2.2%,3.3%,-3.2%,0.7%,u,
[N-]=[N+]=Nc1ccc(C(=O)CSC[C@H](NC(=O)CC[C@H](N)C(=O)O)C(=O)NCC(=O)O)cc1,x,x,x,u,-4.8%,-61.2%,Endo IV inh=-23.5%[57.1 µM]
[O-][n+]1c2ccccc2[n+]([O-])c2cc(O)ccc21,-29.9%,u,u,18.9µM*,x,x,
O=C(CSc1nnc(SCc2ccccc2)s1)N/N=C/C=C\c1ccco1,17.8µM*,u,u,17.8µM*,25.1µM*,12.6µM*,APE1 dye cs=12.6µM*;Endo IV inh=-10.4%;APE1 FP inh=u
CCc1ccccc1NC(=O)CCNS(=O)(=O)c1ccc2c(c1)CCCC(=O)N2,1.2%,-0.4%,x,x,x,x,
C=C(C)C(=O)Nc1cccc(C2=NOC3(C2)C[C@H](C(N)=O)N(C(=O)COc2ccc(Cl)cc2)C3)c1 (some centres undefined),-14.5%,-19.9%,u,u,17.8µM*,u,
CCOc1ccccc1-n1nnnc1SCC(=O)NC(=O)NCc1ccco1,-20.6%,7.4%,-14.9%[57.1 µM],28.2µM*,-29.3%,u,APE1 dye cs=u;Endo IV inh=-4.9%;APE1 FP inh=u
CC(=O)Nc1nonc1NC(C)=O,1.7%,-6.5%,5.9%,1.0%,-8.3%,x,
O=C(CSc1nnc(COc2ccccc2Cl)o1)NC(=O)NCc1ccco1,-29.8%,-10.6%,-7.7%[11.6 µM],11.2µM*,-17.4%,14.1µM*,APE1 dye cs=u;Endo IV inh=-3.6%;APE1 FP inh=0.4%
CN(C)c1ccc(C(=O)c2ccc(O)cc2O)cc1,-4.0%,-0.6%,-3.8%,-1.7%,-10.3%,x,
